# Test results published in the supplement of paper PMC11732987, “Enantioselective OTUD7B fragment discovery through chemoproteomics screening and high-throughput optimisation” (Communications Chemistry, 2025).
# Values without a mark were called inactive.
# Tests used:
# Assay in all cases: log2 ratio of Biotin-Ahx-Ub-VS probe labelling (fragment/DMSO); higher = less target engagement (more negative = stronger competition), active = hit call of the paper (q ≤ 0.05, log2 ratio ≤ -1)
# Conditions in all cases: compound concentration: 200 uM; treatment time: 3 h
# ALG13 = molecular target: T1, ALG13 (UniProt Q9NP73)
# T1 sequence (whole entry): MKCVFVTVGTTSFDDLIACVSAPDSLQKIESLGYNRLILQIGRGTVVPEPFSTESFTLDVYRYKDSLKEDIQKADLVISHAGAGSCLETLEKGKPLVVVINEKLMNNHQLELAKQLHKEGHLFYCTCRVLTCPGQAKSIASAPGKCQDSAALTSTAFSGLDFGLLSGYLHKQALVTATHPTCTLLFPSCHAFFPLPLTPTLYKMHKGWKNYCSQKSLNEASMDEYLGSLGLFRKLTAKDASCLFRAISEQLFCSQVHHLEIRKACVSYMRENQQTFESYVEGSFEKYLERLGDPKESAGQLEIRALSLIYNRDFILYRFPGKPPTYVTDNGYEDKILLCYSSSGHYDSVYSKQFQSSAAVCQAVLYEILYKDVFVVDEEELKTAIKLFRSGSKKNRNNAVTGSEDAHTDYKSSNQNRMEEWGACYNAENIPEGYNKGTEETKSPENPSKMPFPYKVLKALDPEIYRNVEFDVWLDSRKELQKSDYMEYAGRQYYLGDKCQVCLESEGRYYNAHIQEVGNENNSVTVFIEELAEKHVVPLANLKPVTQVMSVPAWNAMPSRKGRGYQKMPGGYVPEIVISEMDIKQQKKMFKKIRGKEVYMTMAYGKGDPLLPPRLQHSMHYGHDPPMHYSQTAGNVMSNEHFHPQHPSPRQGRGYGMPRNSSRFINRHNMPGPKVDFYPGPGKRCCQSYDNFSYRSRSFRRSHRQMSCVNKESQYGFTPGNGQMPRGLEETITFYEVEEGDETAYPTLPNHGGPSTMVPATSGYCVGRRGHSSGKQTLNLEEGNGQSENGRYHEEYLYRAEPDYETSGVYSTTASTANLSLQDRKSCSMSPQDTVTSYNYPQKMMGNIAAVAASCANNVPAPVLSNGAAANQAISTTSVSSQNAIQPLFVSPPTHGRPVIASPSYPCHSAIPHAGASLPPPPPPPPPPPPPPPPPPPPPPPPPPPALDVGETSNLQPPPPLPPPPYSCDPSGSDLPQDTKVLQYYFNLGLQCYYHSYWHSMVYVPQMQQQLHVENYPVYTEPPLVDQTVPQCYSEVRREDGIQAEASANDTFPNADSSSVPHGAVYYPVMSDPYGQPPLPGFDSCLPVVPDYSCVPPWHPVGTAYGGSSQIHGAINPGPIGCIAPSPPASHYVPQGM
# In short: (§1)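 Each value is an average log2 ratio of fragment to vehicle, tested by unpaired t-test. The underlying Spectronaut label-free quantities were global-median-normalised, and only proteins with ≥2 unique peptides were included. Triplicate HEK293T lysate samples (495 µg) were exposed to fragment at 200 µM or vehicle for 3 h, then to Biotin-Ahx-Ub-VS at 0.5 µM final for 1 h, before NeutrAvidin enrichment of labelled DUBs, LysC and trypsin digestion, and diaPASEF LC-MS/MS.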
# ATXN3 = ATXN3 (UniProt P54252)
# Sequence of ATXN3 (P54252 whole entry): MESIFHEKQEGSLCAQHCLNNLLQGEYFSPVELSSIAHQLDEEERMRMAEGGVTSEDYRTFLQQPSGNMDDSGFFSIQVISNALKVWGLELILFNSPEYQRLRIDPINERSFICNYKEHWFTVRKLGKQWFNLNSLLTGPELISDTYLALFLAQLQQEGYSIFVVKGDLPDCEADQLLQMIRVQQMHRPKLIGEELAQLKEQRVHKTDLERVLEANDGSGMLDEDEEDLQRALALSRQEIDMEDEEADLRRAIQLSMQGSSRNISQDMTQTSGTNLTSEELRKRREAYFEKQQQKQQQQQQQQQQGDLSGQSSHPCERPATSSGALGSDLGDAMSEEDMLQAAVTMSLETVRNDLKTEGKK
# In short: as §1
# BAP1 = molecular target: T2, BAP1 (UniProt Q92560)
# T2 sequence (whole entry): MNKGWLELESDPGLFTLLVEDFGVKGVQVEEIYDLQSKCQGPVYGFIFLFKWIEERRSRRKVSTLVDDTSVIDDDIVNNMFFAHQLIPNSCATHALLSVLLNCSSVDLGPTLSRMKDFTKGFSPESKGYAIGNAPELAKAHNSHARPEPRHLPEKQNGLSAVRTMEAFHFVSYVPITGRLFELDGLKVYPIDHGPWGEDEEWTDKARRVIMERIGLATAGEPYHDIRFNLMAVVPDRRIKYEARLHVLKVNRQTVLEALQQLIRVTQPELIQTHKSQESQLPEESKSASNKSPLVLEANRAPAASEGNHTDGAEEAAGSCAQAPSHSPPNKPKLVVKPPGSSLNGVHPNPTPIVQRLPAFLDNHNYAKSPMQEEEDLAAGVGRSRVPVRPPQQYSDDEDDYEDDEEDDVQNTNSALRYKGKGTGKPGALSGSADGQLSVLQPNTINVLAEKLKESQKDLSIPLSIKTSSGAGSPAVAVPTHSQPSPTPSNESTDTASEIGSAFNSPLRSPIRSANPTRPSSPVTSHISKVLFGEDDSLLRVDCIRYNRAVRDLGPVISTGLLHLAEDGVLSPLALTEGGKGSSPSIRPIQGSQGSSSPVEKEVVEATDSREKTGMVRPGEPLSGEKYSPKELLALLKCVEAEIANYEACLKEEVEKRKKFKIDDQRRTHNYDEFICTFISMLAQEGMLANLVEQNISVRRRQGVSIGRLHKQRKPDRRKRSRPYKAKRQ
# In short: as §1
# EIF3F = EIF3F (UniProt O00303)
# Sequence of EIF3F (O00303 whole entry): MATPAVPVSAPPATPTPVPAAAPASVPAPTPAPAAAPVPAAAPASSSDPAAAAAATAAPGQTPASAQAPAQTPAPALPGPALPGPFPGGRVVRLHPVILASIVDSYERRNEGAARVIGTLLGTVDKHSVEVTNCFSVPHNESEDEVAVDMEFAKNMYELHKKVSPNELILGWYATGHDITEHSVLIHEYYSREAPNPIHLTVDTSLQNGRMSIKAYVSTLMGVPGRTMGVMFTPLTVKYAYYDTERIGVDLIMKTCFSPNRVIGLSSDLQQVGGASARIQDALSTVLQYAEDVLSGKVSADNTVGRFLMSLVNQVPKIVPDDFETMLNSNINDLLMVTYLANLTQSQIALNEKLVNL
# In short: as §1
# EIF3H = EIF3H (UniProt O15372)
# Sequence of EIF3H (O15372 whole entry): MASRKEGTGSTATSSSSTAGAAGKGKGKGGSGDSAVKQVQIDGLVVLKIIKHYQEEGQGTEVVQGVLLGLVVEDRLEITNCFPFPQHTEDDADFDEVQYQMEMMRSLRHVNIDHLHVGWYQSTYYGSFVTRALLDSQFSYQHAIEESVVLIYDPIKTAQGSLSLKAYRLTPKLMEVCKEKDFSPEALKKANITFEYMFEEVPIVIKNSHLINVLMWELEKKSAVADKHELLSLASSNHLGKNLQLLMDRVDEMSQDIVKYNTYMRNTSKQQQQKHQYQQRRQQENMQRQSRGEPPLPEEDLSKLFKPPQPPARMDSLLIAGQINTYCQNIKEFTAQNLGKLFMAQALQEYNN
# In short: as §1
# FAM105A = molecular target: T3, FAM105A (UniProt Q9NUU6)
# T3 sequence (whole entry): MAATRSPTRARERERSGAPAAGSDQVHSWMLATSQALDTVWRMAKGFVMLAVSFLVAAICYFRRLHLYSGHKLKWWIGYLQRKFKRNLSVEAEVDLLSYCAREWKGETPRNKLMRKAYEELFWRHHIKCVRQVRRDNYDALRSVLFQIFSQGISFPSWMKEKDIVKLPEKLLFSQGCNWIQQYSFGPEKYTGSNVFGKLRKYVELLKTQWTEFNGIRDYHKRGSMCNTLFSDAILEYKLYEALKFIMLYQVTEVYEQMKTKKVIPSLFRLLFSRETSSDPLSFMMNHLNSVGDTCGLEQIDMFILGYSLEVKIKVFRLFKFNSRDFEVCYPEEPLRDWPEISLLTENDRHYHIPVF
# In short: as §1
# OTUB1 = OTUB1 (UniProt Q96FW1)
# Sequence of OTUB1 (Q96FW1 whole entry): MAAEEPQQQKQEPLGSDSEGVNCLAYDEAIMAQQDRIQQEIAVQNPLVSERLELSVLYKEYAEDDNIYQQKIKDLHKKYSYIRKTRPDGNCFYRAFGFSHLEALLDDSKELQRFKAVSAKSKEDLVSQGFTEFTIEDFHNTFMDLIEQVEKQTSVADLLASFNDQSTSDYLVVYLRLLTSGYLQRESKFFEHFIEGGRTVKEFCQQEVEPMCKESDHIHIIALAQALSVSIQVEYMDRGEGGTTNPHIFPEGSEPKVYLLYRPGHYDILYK
# In short: as §1
# OTUD4 = molecular target: T4, OTUD4 (UniProt Q01804)
# T4 sequence (whole entry): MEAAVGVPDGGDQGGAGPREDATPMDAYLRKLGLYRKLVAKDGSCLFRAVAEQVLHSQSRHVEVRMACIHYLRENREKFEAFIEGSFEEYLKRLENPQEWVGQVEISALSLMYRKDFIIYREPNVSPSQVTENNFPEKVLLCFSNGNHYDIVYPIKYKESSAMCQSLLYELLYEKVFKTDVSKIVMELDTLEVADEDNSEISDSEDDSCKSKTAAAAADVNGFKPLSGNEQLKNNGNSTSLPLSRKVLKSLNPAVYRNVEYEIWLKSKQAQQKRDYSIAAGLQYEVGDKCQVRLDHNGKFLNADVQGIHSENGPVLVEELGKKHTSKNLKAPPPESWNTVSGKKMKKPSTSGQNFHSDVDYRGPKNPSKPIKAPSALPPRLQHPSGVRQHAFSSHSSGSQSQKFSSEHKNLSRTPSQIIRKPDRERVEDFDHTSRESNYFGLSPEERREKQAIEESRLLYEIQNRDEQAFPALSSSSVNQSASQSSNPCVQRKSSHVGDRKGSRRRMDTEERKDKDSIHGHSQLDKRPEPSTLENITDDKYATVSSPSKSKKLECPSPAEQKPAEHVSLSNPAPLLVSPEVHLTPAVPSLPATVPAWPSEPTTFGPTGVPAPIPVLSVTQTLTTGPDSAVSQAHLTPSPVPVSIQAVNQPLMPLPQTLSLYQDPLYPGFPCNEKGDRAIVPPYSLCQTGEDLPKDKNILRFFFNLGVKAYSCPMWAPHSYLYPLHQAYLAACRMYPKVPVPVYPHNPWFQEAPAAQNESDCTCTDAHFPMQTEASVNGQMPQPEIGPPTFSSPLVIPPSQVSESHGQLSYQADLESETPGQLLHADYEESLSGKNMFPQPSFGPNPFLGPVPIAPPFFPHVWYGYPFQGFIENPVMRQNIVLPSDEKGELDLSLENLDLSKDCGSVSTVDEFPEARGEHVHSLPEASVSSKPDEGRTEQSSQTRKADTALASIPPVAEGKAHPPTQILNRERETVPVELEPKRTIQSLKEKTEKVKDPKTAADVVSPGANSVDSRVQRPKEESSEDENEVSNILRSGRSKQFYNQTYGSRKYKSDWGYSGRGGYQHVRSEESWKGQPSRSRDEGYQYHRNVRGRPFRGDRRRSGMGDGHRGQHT
# In short: as §1
# OTUD5 = molecular target: T5, OTUD5 (UniProt Q96G74)
# T5 sequence (whole entry): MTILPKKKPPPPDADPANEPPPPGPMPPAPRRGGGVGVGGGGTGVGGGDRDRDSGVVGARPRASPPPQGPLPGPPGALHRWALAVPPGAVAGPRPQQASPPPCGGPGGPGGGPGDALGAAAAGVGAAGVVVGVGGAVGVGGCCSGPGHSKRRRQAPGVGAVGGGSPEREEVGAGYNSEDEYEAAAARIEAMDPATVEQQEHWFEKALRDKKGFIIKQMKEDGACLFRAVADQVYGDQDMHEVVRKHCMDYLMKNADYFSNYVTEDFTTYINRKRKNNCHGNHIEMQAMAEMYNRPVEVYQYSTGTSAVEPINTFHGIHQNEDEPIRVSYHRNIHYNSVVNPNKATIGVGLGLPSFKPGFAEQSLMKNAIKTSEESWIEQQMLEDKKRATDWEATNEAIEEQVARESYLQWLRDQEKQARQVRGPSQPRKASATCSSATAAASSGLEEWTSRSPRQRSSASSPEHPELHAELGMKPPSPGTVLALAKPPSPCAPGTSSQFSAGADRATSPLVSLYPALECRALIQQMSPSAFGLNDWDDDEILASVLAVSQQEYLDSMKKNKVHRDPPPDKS
# In short: as §1
structure (smiles),measurement,setting,value
O=C(CCl)NCCc1ccc(F)cc1,log2 ratio of Biotin-Ahx-Ub-VS probe labelling,ALG13,-0.037
same,log2 ratio of Biotin-Ahx-Ub-VS probe labelling,ATXN3,-0.166
same,log2 ratio of Biotin-Ahx-Ub-VS probe labelling,BAP1,-1.07 (active)
same,log2 ratio of Biotin-Ahx-Ub-VS probe labelling,EIF3F,0.0338
same,log2 ratio of Biotin-Ahx-Ub-VS probe labelling,EIF3H,0.194
same,log2 ratio of Biotin-Ahx-Ub-VS probe labelling,FAM105A,-0.364
same,log2 ratio of Biotin-Ahx-Ub-VS probe labelling,OTUB1,-0.291
same,log2 ratio of Biotin-Ahx-Ub-VS probe labelling,OTUD4,-0.143
same,log2 ratio of Biotin-Ahx-Ub-VS probe labelling,OTUD5,-0.544
